Screening results: PubChem, several laboratories
Rows were chosen to be rich in hits. Some 3.1% of all compounds tested hit in one or more screens of this group.
CF NFkB block – cystic fibrosis NF-kB activation inhibition; AID 588850; hit rate 0.86% among 360,000; KKLEB NF-kB-GFP reporter, PAF-induced, GFP fluorescence overnight; inhibition, % at 5 µM;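 active means at least 50% inhibition at 5 µM, scaled per plate between neutral and stimulator controls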;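 further: PAF is a Pseudomonas aeruginosa culture filtrate used as stimulus; plate controls were PAF-stimulated DMSO wells for no effect and unstimulated DMSO wells for full effect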
MITF TRPM1 inh – reduces MITF-dependent TRPM1 promoter luciferase signal. SK-MEL-5 TRPM1 promoter luciferase, 24 h. hit rate 0.83% among 330,000. inhibition, % at 12.5 µM;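 active means mean inhibition across replicates of 60% or more, whatever share of single replicates reaches that level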
HIF-2a inh – inhibitors of HIF-2a | 786-0 RCC cells HIF-2a reporter, luciferase luminescence, overnight | inhibition, % at 18.8 µM | hit rate 0.72% among 360,000 | AID 624352;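 active means inhibition of the luminescence signal of 40% or more relative to plate controls, in a single-dose primary screen at 18.75 µM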
Peg3 promoter – Peg3 promoter activity inhibition; HeLa PEG-Prom luciferase reporter, luminescence, overnight; hit rate 1.7% among 360,000; AID 588405; inhibition, % at 20 µM;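 active means inhibition of at least 50% at 20 µM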
KKLEB cytotox – CF airway cell cytotoxicity counter-screen. activity change (cytotoxicity), % at 5 µM. KKLEB CF airway cells viability, ATPlite luminescence, overnight; stronger effect = lower value; cells stimulated with P. aeruginosa culture filtrate. hit rate 0.36% among 360,000. AID 602141;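 active means corrected activity change at or below -50% at 5 µM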
ABHD5 PLIN5 PPI – inhibitors of human ABHD5-perilipin-5 interaction; Q00G26+Q8WTS1; hit rate 0.78% among 360,000; inhibition, % at 4 µM; AID 602281; Split G. princeps luciferase complementation, luminescence, 4 h;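 active means inhibition above the mean inhibition across every tested compound plus 3 SD, cut at about 22% in these data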;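 further: 0% = DMSO only wells and the 100% control is not disclosed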
Target sequence (Q00G26 whole entry, looked up): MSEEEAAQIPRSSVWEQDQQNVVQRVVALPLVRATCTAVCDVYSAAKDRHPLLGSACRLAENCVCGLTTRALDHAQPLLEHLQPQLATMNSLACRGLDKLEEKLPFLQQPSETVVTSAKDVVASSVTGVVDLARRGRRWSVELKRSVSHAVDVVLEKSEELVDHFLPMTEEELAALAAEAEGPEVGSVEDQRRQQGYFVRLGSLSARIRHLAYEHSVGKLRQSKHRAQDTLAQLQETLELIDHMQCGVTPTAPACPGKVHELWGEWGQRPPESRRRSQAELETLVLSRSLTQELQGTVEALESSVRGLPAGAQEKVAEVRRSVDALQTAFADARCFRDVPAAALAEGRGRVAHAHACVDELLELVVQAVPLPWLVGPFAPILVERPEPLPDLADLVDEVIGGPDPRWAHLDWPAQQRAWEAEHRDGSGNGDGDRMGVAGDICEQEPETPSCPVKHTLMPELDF
Target sequence (Q8WTS1 whole entry, looked up): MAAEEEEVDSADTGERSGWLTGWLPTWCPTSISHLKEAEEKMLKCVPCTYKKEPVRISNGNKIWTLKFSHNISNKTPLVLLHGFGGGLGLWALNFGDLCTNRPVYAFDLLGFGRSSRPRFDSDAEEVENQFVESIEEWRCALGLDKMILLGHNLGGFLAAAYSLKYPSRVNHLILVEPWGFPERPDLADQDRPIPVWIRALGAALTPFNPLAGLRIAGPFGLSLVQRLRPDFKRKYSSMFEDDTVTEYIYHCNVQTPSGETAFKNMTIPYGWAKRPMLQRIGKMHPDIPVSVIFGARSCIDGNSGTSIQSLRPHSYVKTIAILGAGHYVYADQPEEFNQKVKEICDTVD
Mdm2-MdmX confirm – confirmation of inhibitors of human Mdm2/MdmX interaction, set 2 | shares compounds with HIF-2a inh | SaOS-2 split-luciferase Mdm2/MdmX complementation, luminescence | inhibition, % at 8 µM | hit rate 99% among 740 | AID 504601;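 active means mean inhibition of the luminescence signal across two replicates at or above 26 percent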
HIF-2a conf – HIF-2a inhibition, single concentration confirmation; shares compounds with HIF-2a inh; 786-0 RCC cells, HIF-2a luciferase reporter luminescence, overnight; inhibition, % at 18.8 µM; hit rate 56% among 1,800; AID 651580;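 active means mean inhibition across four replicates of at least 40 percent at the single tested concentration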
HIF-1a counter – counter-screen for HIF-2a inhibitors: HIF-1a inhibition in MiaPaCa-2 cells | hit rate 72% among 1,800 | AID 651589 | inhibition, % at 18.8 µM | shares compounds with HIF-2a inh | MiaPaCa-2 HIF-1a luciferase reporter, desferoxamine, overnight;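 active means mean inhibition of the reporter signal across four replicates at the single tested dose of 50% or more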
Numbers without * were called inactive; nt = not tested or not shown.

SMILES	CF NFkB block	MITF TRPM1 inh	HIF-2a inh	Peg3 promoter	KKLEB cytotox	ABHD5 PLIN5 PPI	HIF-2a conf	HIF-1a counter	others
CC(C)Nc1ccc(Nc2ccnc3cc4ccccc4cc23)cc1	-179	88*	55*	108*	-21	10	nt	nt	Mdm2-MdmX confirm=103*
COCc1cc(C)nc(SCC[N+](C)(C)CC(=O)Nc2cccc(C(F)(F)F)c2)c1C#N	1	-13	8	-15	7	15	nt	nt
CC(=O)c1ccc(Oc2cc(C)nc(N3CCOCC3)n2)cc1	6	-3	-47	-29	-14	-5	nt	nt
CN(C)Cc1ccccc1CNC(=O)c1ccc(Cl)c(S(=O)(=O)NC2CC2)c1	-20	nt	8	2	18	-4	nt	nt
C[C@H](CO)N1C[C@H](C)[C@@H](CN(C)C(=O)Nc2ccc(C(F)(F)F)cc2)Oc2c(NC(=O)NC3CCCCC3)cccc2C1=O	4	1	15	7	1	-15	nt	nt
CCOC(=O)c1c(C)nn(-c2ccc(NC(=O)c3c(C)noc3C)cc2)c1C	20	30	66*	0	-5	4	80*	40
Cc1ccc2c(c1)/C(=C/c1ccco1)C(=O)N2	-39	8	-28	-28	3	4	nt	nt
Cc1cccc2cccnc12	-3	0	11	5	-3	-7	nt	nt
COc1ccc(-c2csc3ncn(-c4cccc(C)c4)c(=O)c23)cc1OC	10	-5	41*	32	-4	1	2	2
O=C(CCCN1C(=O)/C(=C\c2ccccc2)SC1=S)N1CCOCC1	10	-15	22	19	-4	-3	nt	nt
COc1cccc(C(=O)O/N=C(\N)c2ccccn2)c1OC	-10	27	-90	48	-3	3	nt	nt
Cc1nc2cc(-c3cccc(F)c3)nn2c(C)c1CCC(=O)NC(C)c1ccc2c(c1)OCCO2 (stereo not given)	-10	7	46*	-10	-15	-2	72*	42
CC(C)CNC(=O)C1(C)CCCN1Cc1ccccc1OC(F)F (stereo not given)	14	nt	17	19	-6	4	nt	nt
Cc1cc(NC(=O)c2cc(-c3ccncc3)nc3ccccc23)ccc1Br	-5	2	-2	15	4	-1	nt	nt
C=CS(=O)(=O)N(Cc1ccc(Cl)c(Cl)c1)C[C@@H](O)CO	37	-32	1	69*	-7	3	nt	nt	Mdm2-MdmX confirm=94*
CCOC(=O)c1sc(NC(=O)c2cc(-c3ccc(C)cc3)nc3ccccc23)c(C#N)c1C	50	26	-8	2	-62*	0	nt	nt	Mdm2-MdmX confirm=97*
C=C(C(=O)c1ccccc1)C(C(=C)C(=O)c1ccccc1)c1ccc(OC)cc1	36	82*	61*	105*	-19	-2	59*	103*	Mdm2-MdmX confirm=103*
COc1ccc(C2NN=C(c3c[nH]c4ccccc34)C2O)cc1 (stereo not given)	4	3	-120	-66	18	4	nt	nt
Cc1ccc(C(=O)Cn2c(C(=O)/C=C/c3ccccc3)nc3ccccc32)cc1	10	31	48*	44	-16	8	-4	60*
COc1cc2c3nnc(-c4ccc(F)cc4)c-3cn(Cc3cccc(F)c3)c2cc1OC	-52	75*	27	96*	-4	1	nt	nt	Mdm2-MdmX confirm=103*
c1ccc(-c2noc(CC3CCCCC3)n2)nc1	27	-73	-200	-213	-9	-1	nt	nt
O=C(Nc1ccccc1C(=O)N/N=C/c1ccco1)c1ccc(F)cc1	-12	-2	-26	-22	1	21	nt	nt
COc1cccc(-c2csc(N3CCN(C(=O)Nc4ccccc4Cl)CC3)n2)c1	8	-10	-62	-17	-14	-9	nt	nt
CC(CCC(=O)NN)C1CCC2C3CCC4CC(O)CCC4(C)C3CCC12C (stereo not given)	-26	9	5	-19	7	-2	nt	nt
CCOC(=O)C(C(=O)OCC)C(C(=O)OCC)N1CCOCC1 (stereo not given)	29	96*	90*	106*	-5	0	98*	107*
SMILES	CF NFkB block	MITF TRPM1 inh	HIF-2a inh	Peg3 promoter	KKLEB cytotox	ABHD5 PLIN5 PPI	HIF-2a conf	HIF-1a counter	others
CCc1ccc(OCC(=O)NC(NC(=S)Nc2ccccc2C)C(Cl)(Cl)Cl)cc1 (stereo not given)	15	15	41*	61*	6	-16	-6	64*
COc1ccc(C(=O)/C=C/C(=O)N(CC(=O)NC2CCCCC2)Cc2ccccc2)c(O)c1	71*	100*	71*	109*	-34	9	98*	103*
CCOC(=O)c1cccc(NC(=O)/C=C/c2ccc3c(c2)OCO3)c1	-11	6	47*	-98	-2	4	69*	38
CCOc1ccc2nc(SCC(=O)c3ccc(C)s3)sc2c1	-4	-24	-158	-88	-11	1	nt	nt
Cc1c(CC(=O)NCCCC(=O)O)c(=O)oc2cc3c(cc12)CCC(C)(C)O3	10	51	61*	25	-6	-1	81*	86*
Oc1c(Br)cc(Br)cc1CNc1cccc2cccnc12	25	26	-4	5	23	-10	nt	nt
CCOc1ccc(OCc2cccc(C(=O)N3CCOCC3)c2)cc1	15	56	65*	21	-11	-2	77*	-104
CC1=NN(c2ccccc2)C(=O)/C1=C\C=C1\N(C)c2ccccc2C1(C)C	4	2	11	1	-4	11	nt	nt
COc1ccc(/C=C2\Cc3ccccc3C2=O)cc1OC	-24	-5	-93	-38	8	4	nt	nt
CN(Cc1c(C(=O)N/N=C/c2ccc(F)cc2)nnn1-c1nonc1N)C1CCCCC1	3	-3	5	2	-8	10	nt	nt
Nc1nnc(-c2ccco2)s1	2	-1	-2	-3	18	3	nt	nt
CC(C)(O)C(=O)NNC(=S)Nc1cccc(C(F)(F)F)c1	6	-2	13	14	-7	2	nt	nt
CC(C)(C)S(=O)N1Cc2ccc(CO)cc2[C@@H]1CCO (stereo not given in full)	-9	9	6	4	1	3	nt	nt
CC(C)(C)c1nc(SCC(=O)Nc2nc3c(s2)CCCC3)c2ccccc2n1	26	5	-5	29	-42	5	nt	nt	Mdm2-MdmX confirm=101*
O=S(=O)(c1ccc(Cl)cc1)c1snnc1-c1ccccc1	40	83*	58*	93*	-3	5	63*	103*	Mdm2-MdmX confirm=103*
